The text below walks through data of PubChem BioAssay AID493067 (National Center for Advancing Translational Sciences (NCATS), 2011).

The experiment is described as follows: Confirmation Concentration-Response Assay for qHTS Assay for Epigenetic Modulators. The settings on record: murine C127i LDR cells, GFP reporter derepression, 30 h. The source says:
NIH Molecular Libraries Screening Centers Network [MLSCN] NIH Chemical Genomics Center [NCGC] MLSCN Grant: 1 X01 MH079860-01 Assay Provider: Elisabeth D. Martinez, University of Texas SW Medical Center NCGC Assay Overview: This assay, used for the primary screen, was employed here to confirm actives identified from the Locus Derepression (LDR) assay (PubChem AID 1865). The LDR assay detects the derepression of a GFP reporter that is stably integrated in a region of the genome of murine c127i mammary cells that is presumably silenced. Compounds that derepress or induce this reporter locus are identified by enumerating GFP positive cells using an Acumen Explorer Ex3 (TTP Labtech) laser-scanning microplate cytometer.
NCGC Assay Protocol Summary: Three hundred LDR cells in 5 uL per well were dispensed into black, clear-bottom 1536-well plates. Twenty-three nL compound was transferred to the assay plate and cells were incubated 30 hours at 37 C. Medium was removed, cells were washed two times with PBS, and GFP-positive cells were enumerated as fluorescent objects between the sizes of 20 to 120 um width and depth using an Acumen Explorer Ex3 (TTP Labtech) laser-scanning microplate cytometer. For further details, see Johnson, RL, Huang, W, Jadhav, A, Austin, CP, Inglese, J, Martinez, ED (2008). A quantitative high-throughput screen identifies potential epigenetic modulators of gene expression. […]
Background: In qHTS, concentration-response curves come from the screen itself.

Inconclusive results are not listed. Calls of active or inactive are those of the source. Calls follow the shape of the dose curve; as a rule, active = well fitted activation curve with a large enough effect; inconclusive = small, poorly fitted or top-dose-only effect; inactive = flat fitted curve, though single readings scatter.

Turning to `O=C1NC(=O)N(CCc2ccc(F)cc2)C(=O)/C1=C/C=C/c1ccccc1`, the Potency was 12.6 µM (active).
